{
  "source": "the supplement of paper PMC4206461",
  "note": "Values without a mark were called inactive.",
  "data": [
    {"tested_on": "Pseudomonas aeruginosa PA14 dppA1-A5 penta mutant + pBBR5.DppA1 (PA14_58350)", "experiment": "respiration area under curve with compound as sole nitrogen source, 24 h (OmniLog AUC (arbitrary units)); higher = more respiration / better utilisation as nitrogen source, active = 2000 or more", "method": "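Biolog Phenotype MicroArray plates PM6-PM8: each di/tripeptide is the sole nitrogen source. Tetrazolium reduction was read in the OmniLog for 24 h at 37°C and summarised as area under the respiration curve (arbitrary units). Values below 2000 count as no respiration. Strain is the SBP penta mutant complemented with DppA1 on a plasmid under its native promoter. Lys/His/Cys peptides are excluded.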", "values": [
      {"smiles": "N[C@@H](Cc1c[nH]c2ccccc12)C(=O)N[C@@H](Cc1c[nH]c2ccccc12)C(=O)O", "note": "(plate: PM7)", "respiration area under curve": 477},
      {"smiles": "C[C@H](N)C(=O)N[C@@H](Cc1ccc(O)cc1)C(=O)O", "note": "(plate: PM6)", "respiration area under curve": "5920 (active)"},
      {"smiles": "C[C@@H](NC(=O)CN)C(=O)O", "note": "(plate: PM8)", "respiration area under curve": "3490 (active)"},
      {"smiles": "C[C@H](N)C(=O)N[C@@H](Cc1c[nH]c2ccccc12)C(=O)O", "note": "(plate: PM6)", "respiration area under curve": "3700 (active)"},
      {"smiles": "CC[C@H](C)[C@H](N)C(=O)N[C@@H](CCSC)C(=O)O", "note": "(plate: PM6)", "respiration area under curve": 289},
      {"smiles": "O=C(O)[C@@H]1C[C@@H](O)CN1C(=O)[C@@H]1CCCN1", "note": "(plate: PM7)", "respiration area under curve": 0},
      {"smiles": "NCC(=O)N[C@@H](Cc1ccccc1)C(=O)N[C@@H](Cc1ccccc1)C(=O)O", "note": "(plate: PM8)", "respiration area under curve": "5190 (active)"},
      {"smiles": "NC(=O)CC[C@H](NC(=O)[C@@H](N)CCC(N)=O)C(=O)O", "note": "(plate: PM6)", "respiration area under curve": "6630 (active)"},
      {"smiles": "O=C(O)[C@H](Cc1ccccc1)NC(=O)[C@@H]1CCCN1", "note": "(plate: PM7)", "respiration area under curve": "6240 (active)"},
      {"smiles": "O=C(O)CC[C@H](NC(=O)[C@@H]1CCCN1)C(=O)O", "note": "(plate: PM8)", "respiration area under curve": "5380 (active)"},
      {"smiles": "C[C@H](NC(=O)CCN)C(=O)O", "note": "(plate: PM8)", "respiration area under curve": "4280 (active)"},
      {"smiles": "CC[C@H](C)[C@H](N)C(=O)N[C@@H](CCCN=C(N)N)C(=O)O", "note": "(plate: PM6)", "respiration area under curve": "7890 (active)"},
      {"smiles": "CC[C@H](C)[C@H](N)C(=O)N[C@@H](CC(C)C)C(=O)O", "note": "(plate: PM8)", "respiration area under curve": "4900 (active)"},
      {"smiles": "CSCC[C@H](N)C(=O)N[C@@H](Cc1ccccc1)C(=O)O", "note": "(plate: PM7)", "respiration area under curve": 680},
      {"smiles": "CC(C)[C@H](N)C(=O)N[C@@H](Cc1ccc(O)cc1)C(=O)O", "note": "(plate: PM7)", "respiration area under curve": "7120 (active)"},
      {"smiles": "CC(C)C(N)C(=O)NC(CO)C(=O)O", "note": "(stereo not given) (plate: PM8)", "respiration area under curve": "6900 (active)"},
      {"smiles": "C[C@H](N)C(=O)N[C@H](C(=O)O)[C@@H](C)O", "note": "(plate: PM6)", "respiration area under curve": "4830 (active)"},
      {"smiles": "CC(C)[C@@H](NC(=O)CN)C(=O)O", "note": "(plate: PM8)", "respiration area under curve": 0},
      {"smiles": "C[C@H](N)C(=O)N[C@@H](C)C(=O)N[C@@H](C)C(=O)O", "note": "(plate: PM8)", "respiration area under curve": "8340 (active)"},
      {"smiles": "CC(C)[C@H](N)C(=O)N[C@@H](CCC(=O)O)C(=O)O", "note": "(plate: PM8)", "respiration area under curve": "2880 (active)"},
      {"smiles": "NC(N)=NCCC[C@H](N)C(=O)N[C@@H](CCC(=O)O)C(=O)O", "note": "(plate: PM6)", "respiration area under curve": "8440 (active)"},
      {"smiles": "C[C@H](N)C(=O)N[C@@H](CCC(=O)O)C(=O)O", "note": "(plate: PM6)", "respiration area under curve": "6760 (active)"},
      {"smiles": "C[C@H](NC(=O)[C@@H](N)CCC(=O)O)C(=O)O", "note": "(plate: PM8)", "respiration area under curve": "7690 (active)"},
      {"smiles": "NCC(=O)NCC(=O)NCC(=O)O", "note": "(plate: PM8)", "respiration area under curve": 940},
      {"smiles": "CC(NC(=O)C(N)CC(=O)O)C(=O)O", "note": "(stereo not given) (plate: PM8)", "respiration area under curve": "6890 (active)"},
      {"smiles": "CC(C)C[C@H](N)C(=O)NCC(=O)NCC(=O)O", "note": "(plate: PM8)", "respiration area under curve": "8090 (active)"},
      {"smiles": "N[C@@H](Cc1ccccc1)C(=O)N[C@@H](CC(=O)O)C(=O)O", "note": "(plate: PM8)", "respiration area under curve": "2600 (active)"},
      {"smiles": "N[C@@H](Cc1c[nH]c2ccccc12)C(=O)N[C@@H](CO)C(=O)O", "note": "(plate: PM7)", "respiration area under curve": "2890 (active)"},
      {"smiles": "NCC(=O)NCC(=O)N[C@@H](Cc1ccccc1)C(=O)O", "note": "(plate: PM8)", "respiration area under curve": "3750 (active)"},
      {"smiles": "CC(C)[C@H](NC(=O)[C@@H](N)Cc1ccccc1)C(=O)O", "note": "(plate: PM8)", "respiration area under curve": "5720 (active)"},
      {"smiles": "CC(C)[C@H](NC(=O)[C@@H](N)CC(N)=O)C(=O)O", "note": "(plate: PM6)", "respiration area under curve": "5500 (active)"},
      {"smiles": "N[C@@H](CO)C(=O)N1CCC[C@H]1C(=O)O", "note": "(plate: PM7)", "respiration area under curve": "12700 (active)"},
      {"smiles": "N[C@@H](CO)C(=O)N[C@@H](Cc1ccc(O)cc1)C(=O)O", "note": "(plate: PM7)", "respiration area under curve": "5300 (active)"},
      {"smiles": "CC(C)[C@H](N)C(=O)N[C@@H](C)C(=O)O", "note": "(plate: PM8)", "respiration area under curve": "4740 (active)"},
      {"smiles": "N[C@@H](Cc1c[nH]c2ccccc12)C(=O)N[C@@H](CCC(=O)O)C(=O)O", "note": "(plate: PM7)", "respiration area under curve": 1070},
      {"smiles": "CC(C)C[C@H](N)C(=O)N1CCC[C@H]1C(=O)O", "note": "(plate: PM8)", "respiration area under curve": "5120 (active)"},
      {"smiles": "CC(C)CC(N)C(=O)NC(CC(=O)O)C(=O)O", "note": "(stereo not given) (plate: PM6)", "respiration area under curve": "4660 (active)"},
      {"smiles": "CSCC[C@H](NC(=O)[C@H](C)N)C(=O)O", "note": "(plate: PM8)", "respiration area under curve": "6710 (active)"},
      {"smiles": "NC(=O)CC[C@H](NC(=O)[C@@H](N)CO)C(=O)O", "note": "(plate: PM8)", "respiration area under curve": "7790 (active)"},
      {"smiles": "C[C@H](NC(=O)[C@@H](N)CO)C(=O)O", "note": "(plate: PM7)", "respiration area under curve": "9020 (active)"}
    ]}
  ]
}
